In PubChem BioAssay (NCI) one finds growth data, which are given here for 14 compounds.

The panel holds about 83,000 compounds, 20% with a hit somewhere; the sample as a whole holds those more often.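 The endpoint reported here, percent growth, reads 100 for growth as untreated, 0 for no net growth and -100 for all cells dead.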 Unmarked numbers belong to inactive results. Active and inactive are the calls of the source. Rule for the calls: active = growth percent below 10; inactive = the rest.

Common to all, as to test: NCI-60 one-dose screen, 48 h (100 = growth as untreated, 0 = no growth, -100 = all killed)
Holding throughout (conditions): 10 µM unless noted

Assay [1] has as its system HCT-15 colon.
For assay [2], the system named is HT29 colon.
In assay [3] the test system is SNB-75 CNS.
For assay [4], the system named is SNB-19 CNS.
The subject of assay [5] is U251 CNS.
Assay [6] relates to PC-3 prostate.
Assay [7] has as its system SK-MEL-5 melanoma.
For assay [8], the system named is UACC-62 melanoma.
The subject of assay [9] is LOX IMVI melanoma.
Assay [10] deals with SK-MEL-28 melanoma.

For the compound `CC/C=C\C[C@H](F)C/C=C1/C(=O)C=C[C@@H]1C/C=C\CCCC(=O)O`, the growth was 29.4% in assay [1]; 29.5% in [2]; 81.4% in assay [3]; 63.5% in [4]; 19.2% in [5]; 55% in [6]. The growth in [7] is 15.5%; in [8], 27.5%; in [9], -42.6% (active); in [10], 46.7%.
As for `CS(=O)(=O)c1c(Nc2ccccc2)n[nH]c1N`, the growth is 101% in assay [1]; 97.3% in assay [2]; 114% in assay [3]; 91.1% in assay [4]; 105% in assay [5]; 82.5% in assay [6]. Also, the growth in [7] was 101%; in [8], 92.4%; in assay [9] it was 89.8%; in assay [10], 106%.
Take `O=S(=O)(NCCCNc1cc(-c2cn(-c3ccccc3)nc2-c2ccccc2)ccn1)c1ccc(C(F)(F)F)cc1`: the growth was 41% in assay [1]; 20.5% in assay [2]; 58.6% in [3]; 66.9% in [4]; 44.4% in assay [5]; 17.6% in assay [6]. Moreover, the growth in assay [7] is 36.8%; in assay [8], 69.8%; in assay [9], 54%.
`COc1ncc(-c2ccc3ncnc(Nc4cccc(Cl)c4)c3c2)cc1NS(C)(=O)=O`: the growth in assay [1] is 30.8%; in assay [2], 22.3%; in [3] it was 9.09% (active); in assay [4], 37.6%; in assay [5], 46.8%; in [6] it was 25.9%. Besides, the growth in assay [7] is 23.3%; in assay [8], 19.1%; in [9], 35.3%.
`CCOC(=O)c1c2c(n3ccc(NC(=O)CCN4CCOCC4)cc13)C(=O)c1ncccc1C2=O`: the growth in assay [1] is 33.9%; in [2], 32.7%; in [3], 52.7%; in [4] it was 54.6%; in [5], 41.5%; in assay [6] it was 51%. The growth is 42.3% in assay [7], 27.7% in assay [8], 15% in [9] and 77.8% in assay [10].
As to `COc1c2ccccc2c(OC)c2[nH]c(=O)ccc12`, the growth was 22.1% in assay [1]; 46.6% in assay [2]; -21.3% (active) in assay [3]; 12.2% in assay [4]; 28.4% in assay [5]; 67% in assay [6]. For the same compound, the growth in [7] is -96.7% (active); in assay [8], -6.37% (active); in assay [9] it was 12.1%; in assay [10], 25.4%.
On to `COc1cc2c(cc1O)CCc1cc(O)cc(OC)c1-2`, for which the growth in assay [1] was 90.7%; in [2], 95.6%; in [3] it was 91.9%; in assay [4] it was 98%; in assay [5], 91.3%; in assay [6], 93.6%. The growth in [7] is 98.5%; in assay [8] it was 87.2%; in assay [9], 93.5%; in assay [10], 100%.
As to `O=C(O)c1ccccc1Nc1cccc(S(F)(F)(F)(F)F)c1`, the growth is 94.7% in [1]; 84.2% in [2]; 91.3% in [3]; 98.7% in assay [4]; 85.7% in [5]; 95.9% in assay [6]. The growth in assay [7] was 95.6%; in assay [8], 93.7%; in [9], 92.4%; in [10], 108%.
In the case of `Cc1ccc(Nc2nc(N)nc(Nc3ccc4ccccc4c3)n2)cc1`, the growth in assay [1] is 29.3%; in assay [2], 11.2%; in assay [3], 25%; in assay [4], 61.7%; in [5] it was 17.7%; in [6] it was 32.7%. Besides, the growth is 47.7% in assay [7], 18.4% in assay [8], 38.2% in assay [9] and 62% in [10].
Take `CC1=C(NCCN2CCCC2)C(=O)c2c(OCc3cccc(Cl)c3)cccc2C1=O`: the growth in [1] is 57.1%; in [2], 26.1%; in assay [3] it was 75.1%; in [4], 99.4%; in assay [5], 61.7%; in assay [6] it was 69.9%. Also, the growth in assay [7] was 67.1%; in [8], 93.7%; in assay [9] it was 36.1%; in assay [10], -8.01% (active).
As to `CNCCCn1c2c(c3ccc([N+](=O)[O-])cc3c1=O)C(=O)c1cc(OC)cnc1-2`, the growth is -27.5% (active) in [1]; -19.2% (active) in assay [2]; -26.5% (active) in [3]; 2.67% (active) in [4]; -61.1% (active) in assay [5]; 2.02% (active) in assay [6]. Further, the growth in assay [7] is -98.8% (active); in assay [8], -77.1% (active); in assay [9] it was -89% (active); in assay [10], -67% (active).
Take `COc1ccc(-c2csc(NC(=O)CN3CCN(c4cc5c(cc4F)c(=O)c(C(=O)O)cn5C4CC4)CC3)n2)cc1`: the growth is 14.6% in assay [1]; 4.05% (active) in assay [2]; 11.7% in [3]; 16.4% in [4]; 7.92% (active) in [5]; 11.2% in assay [6]. For the same compound, the growth in [7] is -24.6% (active); in [8] it was 12.1%; in assay [9], -80% (active); in assay [10], 39.4%.
Consider `Cn1cc(-c2nc(-c3c[nH]c4ccccc34)cs2)c2cccnc21`, for which the growth was 30% in assay [1]; 7.8% (active) in [2]; -6.18% (active) in assay [3]; 51.6% in assay [4]; 26.6% in assay [5]; 32.5% in assay [6]. In addition, the growth in assay [7] was 21.6%; in assay [8], 51.4%; in assay [9] it was 39.4%; in assay [10], 52.4%.
As for `CCCCCCCCCC(=O)Oc1ccc(/C(=C(/C)c2ccccc2)c2ccc(OCCN3CCCC3)cc2)cc1`, the growth in assay [1] is -13.4% (active); in assay [2], -35.5% (active); in [3], -11.6% (active); in assay [4] it was 6.86% (active); in assay [5], -34.3% (active); in [6], 15.8%. Besides, the growth in assay [7] is -98.5% (active); in assay [8], -69% (active); in assay [9], -72.1% (active); in assay [10], -77.9% (active).
